Sampled rows, rich in hits. Any-hit rate of the full collection: about 12%.
G9a block – qHTS Assay for Inhibitors of Histone Lysine Methyltransferase G9a; Histone-lysine N-methyltransferase EHMT2 (Homo sapiens), Q96KQ7; G9a H3K9 monomethylation, AlphaScreen, 2 h; Potency, µM (series often up to 102 µM), for inactives: at the top dose activity, negative = inhibition, usual class: inhibitors; 350,000 compounds, 8.8% hits; further: on the % scale 0 is the no-effect control and ±100 the full control effect; nearly all actives have a fitted effect of over 75% in size
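Signal arises when biotinylated H3K9 peptide, once monomethylated, bridges streptavidin donor and antibody-captured acceptor beads. Enzyme at 20 nM was preincubated 15 min with test compounds; peptide 500 nM and SAM 20 uM then reacted for 2 h.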
Sfp inh – qHTS Assay for Inhibitors of Bacillus subtilis Sfp phosphopantetheinyl transferase (PPTase); 4'-phosphopantetheinyl transferase ffp (Bacillus subtilis), Q9F4F7; Biochemical Sfp PPTase activity, qHTS; Potency, µM, without a hit: largest response in the series, negative = inhibition, actives largely listed as inhibitors; 310,000 compounds, 3.5% hits;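 further: the enzyme is Sfp with the accession as filed and its product quenches rhodamine fluorescence; 0% = enzyme reaction without inhibitor and -100% = no enzyme wells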
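Compounds were incubated with enzyme (final 15 nM) for 15 min at room temperature before substrate addition started the reaction. Fluorescence at 525 nm excitation, 598 nm emission was recorded immediately and after 30 minutes.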
JMJD2A Tudor inh – qHTS Assay for Inhibitors of JMJD2A-Tudor Domain; AID 504339, 2011; Potency, µM (doses to about 114 µM), for inactives: at the highest dose activity change, negative = inhibition, usual class: inhibitors; 390,000 compounds, 4.4% hits; AlphaScreen JMJD2A-Tudor / H3K4me3 peptide binding; further: on the % scale 0 is the no-effect control and ±100 the full control effect; nearly all actives have a fitted effect of over 50% in size
Target sequence (O75164 whole entry, looked up, the tested form may be a part): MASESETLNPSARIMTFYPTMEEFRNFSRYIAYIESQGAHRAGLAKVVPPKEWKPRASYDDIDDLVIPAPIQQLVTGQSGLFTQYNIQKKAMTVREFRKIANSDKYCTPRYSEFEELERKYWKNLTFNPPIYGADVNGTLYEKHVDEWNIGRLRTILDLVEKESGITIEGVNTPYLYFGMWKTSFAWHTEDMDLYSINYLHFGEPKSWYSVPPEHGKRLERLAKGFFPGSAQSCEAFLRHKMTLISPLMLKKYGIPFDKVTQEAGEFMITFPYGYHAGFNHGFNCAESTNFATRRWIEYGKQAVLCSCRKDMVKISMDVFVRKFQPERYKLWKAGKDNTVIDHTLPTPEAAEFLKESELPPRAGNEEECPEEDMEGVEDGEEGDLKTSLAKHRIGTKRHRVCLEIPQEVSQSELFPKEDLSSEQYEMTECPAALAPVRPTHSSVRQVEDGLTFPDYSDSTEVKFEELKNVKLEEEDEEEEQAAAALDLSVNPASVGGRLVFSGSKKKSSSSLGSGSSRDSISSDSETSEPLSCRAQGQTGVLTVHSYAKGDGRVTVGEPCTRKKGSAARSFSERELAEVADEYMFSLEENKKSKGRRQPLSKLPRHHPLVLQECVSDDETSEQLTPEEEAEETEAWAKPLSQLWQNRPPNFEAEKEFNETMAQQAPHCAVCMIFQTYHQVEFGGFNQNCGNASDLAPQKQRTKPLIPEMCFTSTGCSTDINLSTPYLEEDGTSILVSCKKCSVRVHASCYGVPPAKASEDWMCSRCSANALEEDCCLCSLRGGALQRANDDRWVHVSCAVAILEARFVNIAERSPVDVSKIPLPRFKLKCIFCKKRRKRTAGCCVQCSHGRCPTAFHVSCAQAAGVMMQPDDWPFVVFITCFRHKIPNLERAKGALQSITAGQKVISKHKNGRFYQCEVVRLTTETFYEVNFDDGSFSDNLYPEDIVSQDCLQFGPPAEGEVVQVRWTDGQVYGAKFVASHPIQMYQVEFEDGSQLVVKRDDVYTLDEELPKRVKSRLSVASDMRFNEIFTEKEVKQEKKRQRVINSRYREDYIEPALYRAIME
HP1b binding inh – HTS for Inhibitors of HP1-beta Chromodomain Interactions with Methylated Histone Tails. Chromobox protein homolog 1 (Homo sapiens), P83916. AlphaScreen HP1-beta / biotin-H3K9me3 peptide binding. Potency, µM (top dose mostly 114 µM), for inactives: top-dose activity change, negative = inhibition, most hits filed as inhibitors. 390,000 compounds, 0.56% hits. AID 540317, 2011; further: nearly all actives have a fitted effect of over 70% in size
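Compound inhibition of the preformed complex between 50 nM HP1-beta and 50 nM biotinylated H3K9me3 peptide was read by AlphaScreen. Buffer was PBS pH 7.4 with 0.01% Tween-20. Incubations ran 30 min at room temperature, with 10 ug/mL donor/acceptor beads.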
BAZ2B block – qHTS Assay for Inhibitors of BAZ2B; AlphaScreen BAZ2B-H3K14Ac peptide displacement; Potency, µM (doses to about 114 µM), without a hit: top-dose activity change, negative = inhibition, hits mostly inhibitors; 360,000 compounds, 4.4% hits; AID 504333, 2011; further: on the % scale 0 is the no-effect control and ±100 the full control effect; nearly all actives have a fitted effect of over 60% in size
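Protein-peptide AlphaScreen: BAZ2B 50 nM, b-H3K14Ac 50 nM, 1x PBS pH 7.4 + 0.01% Tween-20. Preincubation 30 min RT; cpd 30 min RT (top 110 uM); beads 20 min RT, light-protected.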
PLK1 PBD inh – qHTS for Inhibitors of PLK1-PDB (polo-like kinase 1 - polo-box domain): Primary Screen. Plk1 PBD binding of FITC phosphopeptide, fluorescence polarization. Potency, µM, without a hit: max response, negative = inhibition, usual class: inhibitors. 360,000 compounds, 2.8% hits. Serine/threonine-protein kinase PLK1 (Homo sapiens), P53350; further: series mostly up to about 57 µM; on the % scale 0 is the no-effect control and ±100 the full control effect; nearly all actives have a fitted effect of over 65% in size
An asterisk follows results filed as active; ? = inconclusive; . = no result shown; ! = not active in a repeat; [ ] = remark or other dose. The call rests on the fitted dose curve; in most records, active means well fitted curve in the direction sought with a large enough effect; inconclusive means small, poorly fitted or top-dose-only effect, or another doubt; inactive means no such curve, though single readings can be large; an effect the other way counts as inactive or inconclusive. Potency means the concentration at half of the fitted maximal effect.

SMILES	G9a block	Sfp inh	JMJD2A Tudor inh	HP1b binding inh	BAZ2B block	PLK1 PBD inh
Cc1ccc2[nH]c3nc(N/N=C/c4cccc(O)c4)nnc3c2c1	.	-12.8%	-8.3%	55.8%	?	-5.4%
COc1ccc(C2C(C#N)=C3NC(=O)c4c(sc5c4CCCCC5)N3C3=C2C(=O)CC(C)(C)C3)cc1 (stereo unspecified)	-15.9%	56.2µM*	-34.7%	?	-5.5%[57.1 µM]	?
O=C(Nc1ccc(Nc2ccccc2)cc1)c1cc([N+](=O)[O-])ccc1Cl	-22.7%	13.7%	?	19.3%	39.8µM*	-8.5%
Cc1ccc(NC(=O)CSc2nc(-c3cccs3)cc(C(F)(F)F)n2)cc1C	27.9%[59 µM]	.	4.1%	49.3%	-0.1%	.
CCOc1ccccc1Nc1ccnc2cc(Cl)ccc12	3.9%	0.2%	16.2%	89.6%	4.8%	-5.5%
c1ccc(COc2cccc(CN3CCCCC3)c2)cc1	35.5µM*	-7.3%	25.1µM*	?	?	-11.8%
CCCOc1ccc(C(=O)Nc2ccc(S(=O)(=O)NC3=NCCCCC3)cc2)cc1	5.0%[0.501 µM]	.	-6.9%	-6.6%	-12.2%	-7.5%
CC(=O)c1cccc(OCC(O)CNCCc2ccc(Cl)cc2)c1 (stereo unspecified)	?	-27.3%	?	7.7%	20µM*	1.0%
CC1CCc2c(sc3nc(-c4cc5ccccc5oc4=O)nc(Cl)c23)C1 (stereo unspecified)	-48.1%[59 µM]	.	-4.8%	38.4%	-5.8%	.
C[C@H]1CN([C@@H](C)CO)C(=O)c2cccc(NC(=O)Nc3ccc(F)cc3)c2O[C@@H]1CN(C)Cc1ccc(C(=O)O)cc1	.	.	-14.5%	29.8%	.	-15.4%
O=C(CCCSc1nc2ccccc2[nH]1)NC1CCCCC1	14.8%[59 µM]	26.2%	-3.6%	24.3%	-15.2%	-13.1%
COC(=O)c1ccc2c(c1)C(C)(C)C(/C=C/c1ccccc1O)=[N+]2C	?	11.2µM*	56.2µM*	?	8.91µM*	50.8%
C/C(CCC(=O)OC[C@@H]1O[C@H](C#Cc2ccccc2)C=C[C@@H]1Oc1ccc(C)cc1)=N/OC[C@@H](O)[C@H]1O[C@H]2OC(C)(C)O[C@H]2[C@@H]1O	.	14.5%	.	.	.	.
CNC(=O)C1CCC(Cn2c(=O)[nH]c3ccsc3c2=O)CC1 (stereo unspecified)	-5.8%[59 µM]	.	-13.3%	14.0%	-33.3%	.
O=C(COC(=O)C1CCN(S(=O)(=O)c2ccc3c(c2)OCCO3)CC1)Nc1cc(C(F)(F)F)ccc1Cl	16.1%[59 µM]	7.6%	-7.4%	21.9%	-3.4%	-10.6%
CCOc1ccc2nc(/N=C/c3c(C)[nH]n(-c4ccc(C)cc4)c3=O)sc2c1	?	8.4%	-16.3%	13.6%	?	-8.1%
COc1ccc(CNCC(O)COc2ccc(C(C)(C)c3ccccc3)cc2)cc1 (stereo unspecified)	-0.3%[2.33 µM]	56.2µM*	10µM*	?	39.8µM*	9.4%
O=C1CCn2c1c(O)c1ccccc1c2=O	.	.	35.5µM*	-14.1%	.	-16.8%
Clc1ccc(SCCCCn2ccnc2)cc1	?	-17.2%	7.94µM*	?	50.1µM*	-1.6%
Cc1csc(SCC(=O)NC(=O)c2ccccc2)n1	-35.2%	.	-13.1%	2.4%	-0.6%	4.8%
COC(=O)c1ccc(COn2nnc3ccccc32)cc1	18.0%	1.3%	13.7%	58.8%	13.0%	-2.4%
Cc1cc(NC(=O)Nc2cccc(C)c2C)no1	8.5%	5.9%	-5.6%	30.4%	-5.4%	-4.7%
CCOc1cc(C(=S)N2CCOCC2)ccc1OS(=O)(=O)c1ccccc1[N+](=O)[O-]	10µM*	2.7%	-32.4%	8.0%	?	-9.1%
Cc1[nH]c2ccccc2c1C(=O)COC(=O)C1CC(O)CN1S(=O)(=O)c1ccc(Cl)cc1 (stereo unspecified)	-13.8%[59 µM]	.	31.6µM*	-13.5%[57 µM]	-0.4%	149.9%
Cc1cc2cc3c(cc2nc1SCC(=O)N1CCN(C(=O)c2ccco2)CC1)OCO3	50.1µM*	-14.9%	-35.2%	-13.1%	-34.4%	-15.8%
SMILES	G9a block	Sfp inh	JMJD2A Tudor inh	HP1b binding inh	BAZ2B block	PLK1 PBD inh
C=CCn1c(-c2cccn(Cc3ccc(Cl)cc3Cl)c2=O)n[nH]c1=S	2.82µM*	-2.9%	56.2µM*	12.2%	8.4%	-13.3%
CCOC(=O)C1CCN(Cc2cc(C(C)(C)C)c(O)c(C(C)(C)C)c2)CC1	56.2µM*	?	-28.8%	41.1%	-25.2%	?
O=C(CSc1nc2[nH]ncc2c(=O)[nH]1)NCc1ccccc1	2.8%[59 µM]	7.7%	-16.1%	24.8%	3.4%	-11.5%
O=C(NCc1ccc2c(c1)OCO2)c1ccc2c(c1)OCO2	39.5%[12.7 µM]	-7.9%	-17.2%	23.5%	-15.2%	-1.7%
Cc1ccccc1N1C(S)=C(C#N)C(=O)NC12CCCCC2	35.5µM*	14.1µM*	-20.5%	24.1%	4.3%	-5.0%
COc1ccc2c(c1-c1c3c(cc(Br)c1OC)CCCC3)CCCC2	.	7.8%	.	.	.	.
NC(Cc1ccc(Cl)cc1)C(=O)O (stereo unspecified)	9.47µM*!	2.1%	.	.	.	.
Cc1ccc2c(c1)N(CC(=O)N1CCCCCC1)C(=O)C(C)O2 (stereo unspecified)	-2.6%[59 µM]	12.4%	-2.0%	21.3%	-8.1%	-4.2%
Cc1cc(N2C(=O)C(O)=C(C(=O)c3cc4ccccc4o3)C2c2cccc(Cl)c2)no1 (stereo unspecified)	39.8µM*	0.4%	?	-10.8%[57 µM]	-25.1%	?
COc1cc(C(=S)N2CCOCC2)ccc1OS(=O)(=O)c1ccccc1[N+](=O)[O-]	12.6µM*	-20.1%	?	?	-6.3%	15µM*
Nc1sc(Cc2ccccc2)cc1C(=O)NC1CCCCC1	.	.	.	.	.	26.7µM*
CCCCn1c2ccc(F)cc2c2nnc(SCCN3CCOCC3)nc21	39.8µM*	56.2µM*	-17.6%	26.2%	-5.7%	?
COc1cc(/C=C/C(=O)O)ccc1OCc1ccccc1C#N	-4.6%[59 µM]	-17.9%	-3.5%	12.3%	6.8%	-7.2%
Cc1nc(-c2ccccc2)sc1C1(C)CC(c2ccc(OC(F)(F)F)cc2)=NO1 (stereo unspecified)	20.8%[59 µM]	6.9%	15.9%	80.3%	-1.8%	-3.8%
O=c1cc(CSc2n[nH]c(-c3ccccc3)n2)[nH]c2ccccc12	3.0%[59 µM]	.	-22.7%	18.9%[57 µM]	-1.4%	.
COc1ccc(NC(=O)CCCN2C(=O)C(c3ccccc3)Oc3cccnc32)cc1OC (stereo unspecified)	-0.1%[59 µM]	3.0%	-28.8%	3.2%	?	-17.1%
O=C(Nc1ccccc1)c1ccc(Br)c(S(=O)(=O)N2CCCCC2)c1	-19.2%[59 µM]	.	-23.4%	46.5%	-13.2%	.

Bioassay records (PubChem)
